# Screening results: PubChem BioAssay, National Center for Advancing Translational Sciences (NCATS)
# A selection: hits, their analogues and other compounds. The true share with any hit is near 7.6%.
# KB-3-1 tox: kills parental KB-3-1 adenocarcinoma cells; KB-3-1 viability, CellTiter-Glo ATP luminescence, 72 h; Potency, µM (highest dose often 46.1 µM), usual class: cytotoxic; AID 1347075; hit rate 1.4% among 400,000; also: nearly all actives have a fitted effect of over 60% in size
#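 Cytotoxicity in the drug-sensitive parental line KB-3-1 was scored as loss of CellTiter-Glo luminescence following 72 h incubation with compound. Values come from curve fitting of normalized concentration-response data.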
# KB-V1 MDR tox: KB-V1 MDR subline cytotoxicity; KB-V1 MDR cells viability, CellTiter-Glo, 72 h; Potency, µM (series often up to 46.1 µM), hits mostly cytotoxic; hit rate 3.4% among 400,000; also: nearly all actives have a fitted effect of over 60% in size
#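 KB-V1, DMEM (no phenol red) + 10% FBS; cpd pin-transferred, titration series; 72 h, 37 degrees C; CellTiter-Glo, luminescence. Data normalized, curve-fit.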
# MCF10A rerep: inducers of DNA re-replication in MCF 10A breast cells; hit rate 2.9% among 350,000; MCF 10A DNA re-replication, Hoechst nuclear intensity, 48 h; Potency, µM (doses to about 46.1 µM), hits mostly activators; also: nearly all actives have a fitted effect of over 50% in size
# KCNH2 3.1 inh: KCNH2 3.1 (human) potassium channel inhibition; U2OS KCNH2 3.1, thallium flux FluxOr; stronger effect = lower value; activity change, % (tested at about 1.8 µM); hit rate 0.95% among 340,000; AID 720553;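 active = maximum activity change below -70%; inconclusive = maximum activity change from -70% to -50%; inactive = maximum activity change above -50%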;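 also: thallium influx rate constant from kinetic fluorescence after stimulation buffer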
#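 Virally transduced U2OS (3.1 isoform, 4 h infection in dark at RT) → overnight 37 C → FluxOr + Red40 in HBSS/HEPES, 45 min → stimulation buffer, 2 min kinetic read → rate constant vs DMSO controls.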
# SW480 rerep: inducers of DNA re-replication in SW480 colon cancer cells; Potency, µM (top dose mostly 46.1 µM), most hits filed as activators; SW480 DNA re-replication, Hoechst DNA content imaging, 48 h; AID 624297; hit rate 1.8% among 340,000; also: nearly all actives have a fitted effect of over 55% in size
#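 Hoechst fluorescence of nuclei (405 nm excitation, 500-530 nm emission) measured by plate-scanning imager after 48 hr compound exposure at 37 C; re-replication scored as increased number of nuclei with elevated intensity.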
# KCNH2 WT inh: KCNH2 (human, wildtype) channel inhibition; AID 720551; Q12809; activity change, % at 1.84 µM; U2OS, BacMam KCNH2, thallium flux FluxOr; stronger effect = lower value; hit rate 0.37% among 340,000;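 active = maximum activity change below -70%; inconclusive = maximum activity change between -70% and -50%; inactive = maximum activity change above -50%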
#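 U2OS cells were transduced with wild-type KCNH2 virus (2.03 x 10^8 / mL) for 4 h at room temperature, then cultured overnight at 37 C. Thallium flux was read with FluxOr dye. Rate constants were normalized to DMSO controls.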
# A number is an active result; 0 = inactive; ? = inconclusive; - = not tested or not shown. Unless noted, calls follow the shape of the dose curve; as a rule, active = well fitted curve in the direction sought with a large enough effect; inconclusive = small, poorly fitted or top-dose-only effect, or another doubt; inactive = no such curve, though single readings can be large; an effect the other way counts as inactive or inconclusive.
SMILES,KB-3-1 tox,KB-V1 MDR tox,MCF10A rerep,KCNH2 3.1 inh,SW480 rerep,KCNH2 WT inh
COc1ccc(-c2cc3nc(C)cc(N4CCN(C(=O)c5ccoc5)CC4)n3n2)cc1,0,?,-,0,-,0
Cc1ccc(C)c(NCC(=O)c2ccc(Cl)cc2)c1,0,0,23.1µM,0,?,0
Cc1ccc(S(=O)(=O)N2CCN(CC(=O)NC(=O)NCc3ccco3)CC2)cc1C,0,0,0,0,0,0
O=C1Oc2ccccc2C(=O)C1C(CC(O)c1ccc(-c2ccc(Br)cc2)cc1)c1ccccc1 (configuration not stated),-,-,29.9µM,-,0,-
C=CCNC(=O)C1CCN(c2cnccn2)CC1,0,?,0.23µM,0,0,0
COc1ccc(/C=N/Nc2nc(-c3cccnc3)nc3ccccc23)cc1OC,0,0,0,0,0,0
O=C(NCCc1ccc(Cl)cc1)C1CCC(CNc2nc(=S)[nH]c3ccccc23)CC1 (configuration not stated),?,?,0,0,0,0
Cc1sc2nc(SCc3ccccc3)n(Cc3ccco3)c(=O)c2c1C,0,0,9.2µM,0,0,0
N#CC1=C(SCC(=O)c2ccc(Cl)cc2)NC2=C(C(=O)CCC2)C1c1ccco1 (configuration not stated),?,0,11µM,0,?,0
O=[N+]([O-])c1ccc(O)c(/C=N/Nc2ccc(Cl)nn2)c1,?,0,0.73µM,0,?,0
Cc1ccc(C(=O)NCCN2C3=NC[C@H](C)N3C[C@H]2Cc2ccc(O)cc2)cc1Br,0,0,0,0,0,0
CN(C)c1nc(OCCNC(=O)COc2ccccc2Cl)nc(N(C)C)n1,0,1.6µM,?,0,0,0
COC(=O)C(NC(=O)c1ccccc1Cl)(Nc1ncc(S(=O)(=O)c2ccc([N+](=O)[O-])cc2)s1)C(F)(F)F (configuration not stated),?,13µM,?,0,?,0
Cc1cc(N2CCN(C)CC2)ccc1NC(=O)c1ccc(-c2ccc(Cl)cc2)o1,0,0,1.2µM,0,0,0
COc1ccc(C(=O)NC2CC2)cc1OC1CCN(Cc2ccccc2)CC1,0,?,0,-,?,0
CCOC(=O)C1CCCN(C(=O)c2ccc3c(c2)N(Cc2ccccc2F)C(=O)c2ccccc2S3=O)C1 (configuration not stated),0,0,-,-,-,-
CCOC(=O)c1c(SCC(=O)Nc2nccs2)nc(C)c(C)c1C,-,-,16µM,0,0,0
CC1(C(=O)Nc2ccc3c(c2)OCO3)Cc2c(-c3cccc(C(N)=O)c3)ccnc2O1 (configuration not stated),7.3µM,?,-,-,-,-
CC(=O)c1cccc(NC(=S)NC(=O)c2ccccc2Br)c1,0,20.6µM,0,0,0,0
CC(=O)c1cc(-c2ccccc2)n(CC(=O)Nc2ccc(C)c(C)c2)c1C,0,0,23.1µM,0,0,0
Cc1cc2c(cc1C)N(C(=O)CCl)CCN2C(=O)CCl,14.6µM,7.31µM,4.61µM,0,3.66µM,0
COC(=O)c1cc(C(=O)OCC(=O)NCc2cccs2)cc([N+](=O)[O-])c1,0,0,0,0,0,0
COc1cc(-c2nc3ccccn3c2NCc2ccccc2)ccc1SC1CCCCC1,?,?,25.9µM,0,0,0
Cc1cc(C)c2c(c1)N[C@H](c1cccs1)[C@@H]1CCO[C@H]21,?,0,?,0,0,0
Cc1c(C(=O)Nc2ccc3oc(-c4cccnc4)nc3c2)oc2ccccc12,0,?,?,0,20.6µM,0
SMILES,KB-3-1 tox,KB-V1 MDR tox,MCF10A rerep,KCNH2 3.1 inh,SW480 rerep,KCNH2 WT inh
CC(=O)NNc1nc(-c2ccccc2)c2cc(Cl)ccc2n1,0,0,-,0,-,0
COc1nc(Cl)cn(-c2ccc(C)cc2)c1=O,0,0,0,0,0,0
NS(=O)(=O)c1cccc(NC(=O)COc2ncnc3c2cnn3-c2ccccc2)c1,0,?,0,0,0,0
COC(=O)C1Cc2c([nH]c3ccccc23)C2(CCN(Cc3ccccc3)CC2)N1 (configuration not stated),0,?,0,-81.2,0,0
COc1ccc(OC)c(C2=NOC(C(=O)Nc3cccnc3)C2)c1 (configuration not stated),0,23.1µM,0,0,0,0
COc1cc2sc(-c3ccccc3OC)c(-c3ccc(O)cc3)c2cc1OC,0,0,0,-,?,-
COc1ccc(CN(C)c2ccc(S(=O)(=O)N3CCN(C)CC3)cc2[N+](=O)[O-])cc1OC,?,?,0,0,0,0
O=c1c(-c2cc(-c3ccccc3)nc3c2COc2ccccc2-3)coc2ccc(Cl)cc12,0,0,-,-,-,-
O=C1NC(c2cccc3ccccc23)Nc2ccccc21 (configuration not stated),0.41µM,0.65µM,0.92µM,0,?,0
CCN(CC)CCCNc1nc2ccccc2c2nc(-c3ccncc3)nn12,18.4µM,?,?,0,?,0
Oc1c(CN2CCOCC2)cc(COCc2ccccc2)c2cccnc12,?,?,?,0,3.66µM,0
CCCCCN(C(=O)CCC(=O)OCc1ccc(C(C)C)cc1)c1c(N)n(CCCC)c(=O)[nH]c1=O,0,0,23µM,0,0,0
Cc1ccc(CN(C)C(=O)CCNS(=O)(=O)c2ccccc2)o1,0,0,0,0,0,0
O=C(O)c1cc(=O)[nH]c(=O)[nH]1,-,-,0,-,0,-
Cc1cccc2cc3c(N)c(C(=O)N4CCc5ccccc54)sc3nc12,?,9.2µM,?,0,?,0
Cc1ccc(S(=O)(=O)CC(=O)Nc2ccccn2)cc1,0,0,0,0,0,0
COc1ccc2oc(C(=O)c3ccccc3)c(N)c2c1,0,0,14.6µM,0,?,0
O=c1c(S(=O)(=O)c2ccc(Cl)cc2)cn(Cc2cccc(F)c2)c2ccc(F)cc12,0,0,0,-81.6,0,?
CCc1ccccc1NC(=O)CNC(=O)CCNC(=O)Nc1ccccc1,0,0,0,0,0,0
CN(Cc1ccccc1)Cc1nc2c(c(=O)n(C)c(=O)n2C)n1CCc1ccccc1,0,0,0,0,0,0
Cc1ccc(/C=C2\CCOC2=O)cc1,0,0,0,0,0,0
Nn1cnnc1N/N=C/c1cc(Br)cc(Br)c1O,?,2.3µM,?,0,?,0
